Measurements from the supplement of paper PMC10849652.
The full data set covers some 8,800 targets. This sample favours those with a hit. About 0.5% of all pairs of compound and target were hits. Unmarked numbers belong to inactive results.

Experiments:
Experiment in all cases: log2 fold change, soluble protein after heating vs DMSO (PISA); higher = thermal stabilisation; K562 lysate, 10 uM; active = over 0.2 and 3.5 SD of the protein, either way, in both replicates (recomputed)
lapatinib = compound: CS(=O)(=O)CCNCc1ccc(-c2ccc3ncnc(Nc4ccc(OCc5cccc(F)c5)c(Cl)c4)c3c2)o1 [lapatinib]
In short: (§1)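 Soluble protein was defined as the supernatant remaining after 21,000xg for 90 min, following pooling of heated aliquots and adjustment to 0.5% NP-40 at 4°C. Before that, crude K562 extract at 1 mg/mL protein in PBS pH 7.4 with 1 mM MgCl2 was treated with 10 μM compound for 30 min and heated for 3 min across 48°C-58°C. Quantification used TMTpro 16plex LC-MS/MS with channel sums equalised, and values are log-two fold changes in thermal stability relative to solvent controls from duplicates.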

pictilisib = compound: CS(=O)(=O)N1CCN(Cc2cc3nc(-c4cccc5[nH]ncc45)nc(N4CCOCC4)c3s2)CC1 [pictilisib]
In short: as §1

crizotinib = compound: C[C@@H](Oc1cc(-c2cnn(C3CCNCC3)c2)cnc1N)c1c(Cl)ccc(F)c1Cl [crizotinib]
In short: as §1

[1] = compound: C[C@H](C1=CC=C(C=C1)C(=O)NC2=C3C=CNC3=NC=C2)N
In short: as §1

duvelisib = compound: C[C@H](Nc1ncnc2nc[nH]c12)c1cc2cccc(Cl)c2c(=O)n1-c1ccccc1 [duvelisib]
In short: as §1

gandotinib = compound: Cc1cc(Nc2cc(CN3CCOCC3)c3nc(C)c(Cc4ccc(Cl)cc4F)n3n2)n[nH]1 [gandotinib]
In short: as §1

tozasertib = compound: Cc1cc(Nc2cc(N3CCN(C)CC3)nc(Sc3ccc(NC(=O)C4CC4)cc3)n2)n[nH]1 [tozasertib]
In short: as §1

doramapimod = compound: Cc1ccc(-n2nc(C(C)(C)C)cc2NC(=O)Nc2ccc(OCCN3CCOCC3)c3ccccc23)cc1 [doramapimod]
In short: as §1

bafetinib = compound: Cc1ccc(NC(=O)c2ccc(CN3CC[C@H](N(C)C)C3)c(C(F)(F)F)c2)cc1Nc1nccc(-c2cncnc2)n1 [bafetinib]
In short: as §1

[2] = compound: Cc1cccc(CC(=O)N2CCc3c2ccc(-c2cn(C)c4ncnc(N)c24)c3F)n1
In short: as §1

Sequence of UniProt Q9UPR3 (Q9UPR3 whole entry, looked up): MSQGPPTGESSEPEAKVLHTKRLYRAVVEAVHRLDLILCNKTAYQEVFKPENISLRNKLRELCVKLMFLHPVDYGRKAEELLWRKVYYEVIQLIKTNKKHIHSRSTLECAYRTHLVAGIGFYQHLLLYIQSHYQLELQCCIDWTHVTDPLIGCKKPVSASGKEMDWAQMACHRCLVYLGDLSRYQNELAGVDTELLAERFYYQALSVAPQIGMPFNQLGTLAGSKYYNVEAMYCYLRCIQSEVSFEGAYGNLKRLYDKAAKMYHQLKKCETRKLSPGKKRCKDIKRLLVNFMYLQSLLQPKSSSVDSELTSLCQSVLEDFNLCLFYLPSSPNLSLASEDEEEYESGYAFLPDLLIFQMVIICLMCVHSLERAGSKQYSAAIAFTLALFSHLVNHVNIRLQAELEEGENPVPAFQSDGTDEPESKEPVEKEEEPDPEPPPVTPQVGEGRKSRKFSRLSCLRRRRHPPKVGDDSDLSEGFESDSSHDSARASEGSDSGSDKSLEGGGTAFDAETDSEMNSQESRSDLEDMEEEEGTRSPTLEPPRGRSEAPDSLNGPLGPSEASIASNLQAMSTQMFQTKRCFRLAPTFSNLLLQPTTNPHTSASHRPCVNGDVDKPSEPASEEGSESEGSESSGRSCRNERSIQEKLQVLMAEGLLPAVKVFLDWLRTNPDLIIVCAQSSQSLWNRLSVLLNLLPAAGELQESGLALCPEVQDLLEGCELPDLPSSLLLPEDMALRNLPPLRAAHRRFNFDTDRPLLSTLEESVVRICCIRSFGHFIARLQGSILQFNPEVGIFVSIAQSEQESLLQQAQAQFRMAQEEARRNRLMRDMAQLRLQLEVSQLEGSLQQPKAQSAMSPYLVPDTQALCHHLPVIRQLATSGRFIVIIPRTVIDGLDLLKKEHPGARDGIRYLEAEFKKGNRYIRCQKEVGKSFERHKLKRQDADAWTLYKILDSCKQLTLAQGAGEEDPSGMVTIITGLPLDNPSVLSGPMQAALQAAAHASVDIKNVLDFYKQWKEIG
Sequence of UniProt O00161 (O00161 whole entry, looked up): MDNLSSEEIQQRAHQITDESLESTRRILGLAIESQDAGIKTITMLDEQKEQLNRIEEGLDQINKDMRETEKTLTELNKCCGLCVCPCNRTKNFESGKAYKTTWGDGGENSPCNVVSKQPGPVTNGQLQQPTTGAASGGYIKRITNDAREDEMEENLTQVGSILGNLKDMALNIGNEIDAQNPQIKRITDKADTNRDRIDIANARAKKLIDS
Sequence of UniProt Q14542 (Q14542 whole entry, looked up): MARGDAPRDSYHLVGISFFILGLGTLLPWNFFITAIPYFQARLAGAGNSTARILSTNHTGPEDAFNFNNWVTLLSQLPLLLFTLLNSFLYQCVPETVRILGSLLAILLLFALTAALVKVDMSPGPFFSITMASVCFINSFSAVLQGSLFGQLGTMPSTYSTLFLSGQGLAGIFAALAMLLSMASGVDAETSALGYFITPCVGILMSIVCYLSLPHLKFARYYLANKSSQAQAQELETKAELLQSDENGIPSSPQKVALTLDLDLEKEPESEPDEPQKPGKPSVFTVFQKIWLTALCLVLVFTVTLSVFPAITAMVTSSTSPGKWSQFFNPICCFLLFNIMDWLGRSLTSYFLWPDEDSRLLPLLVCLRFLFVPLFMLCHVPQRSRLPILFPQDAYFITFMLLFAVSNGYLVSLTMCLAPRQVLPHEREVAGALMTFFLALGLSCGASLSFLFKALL
Sequence of UniProt P05455 (P05455 whole entry, looked up): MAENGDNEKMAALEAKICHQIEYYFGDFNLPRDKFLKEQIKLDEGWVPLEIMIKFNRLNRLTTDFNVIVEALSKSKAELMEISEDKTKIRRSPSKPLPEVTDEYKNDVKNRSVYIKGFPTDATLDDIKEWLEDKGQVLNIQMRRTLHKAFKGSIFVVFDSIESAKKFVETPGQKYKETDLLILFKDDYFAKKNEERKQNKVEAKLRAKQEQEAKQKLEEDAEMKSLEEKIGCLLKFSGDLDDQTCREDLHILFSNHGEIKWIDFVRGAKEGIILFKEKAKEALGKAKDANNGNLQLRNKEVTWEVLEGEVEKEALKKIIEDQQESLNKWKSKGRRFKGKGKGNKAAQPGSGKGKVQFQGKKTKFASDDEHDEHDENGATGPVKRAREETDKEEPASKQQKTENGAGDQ
Sequence of UniProt P53814 (P53814 whole entry, looked up): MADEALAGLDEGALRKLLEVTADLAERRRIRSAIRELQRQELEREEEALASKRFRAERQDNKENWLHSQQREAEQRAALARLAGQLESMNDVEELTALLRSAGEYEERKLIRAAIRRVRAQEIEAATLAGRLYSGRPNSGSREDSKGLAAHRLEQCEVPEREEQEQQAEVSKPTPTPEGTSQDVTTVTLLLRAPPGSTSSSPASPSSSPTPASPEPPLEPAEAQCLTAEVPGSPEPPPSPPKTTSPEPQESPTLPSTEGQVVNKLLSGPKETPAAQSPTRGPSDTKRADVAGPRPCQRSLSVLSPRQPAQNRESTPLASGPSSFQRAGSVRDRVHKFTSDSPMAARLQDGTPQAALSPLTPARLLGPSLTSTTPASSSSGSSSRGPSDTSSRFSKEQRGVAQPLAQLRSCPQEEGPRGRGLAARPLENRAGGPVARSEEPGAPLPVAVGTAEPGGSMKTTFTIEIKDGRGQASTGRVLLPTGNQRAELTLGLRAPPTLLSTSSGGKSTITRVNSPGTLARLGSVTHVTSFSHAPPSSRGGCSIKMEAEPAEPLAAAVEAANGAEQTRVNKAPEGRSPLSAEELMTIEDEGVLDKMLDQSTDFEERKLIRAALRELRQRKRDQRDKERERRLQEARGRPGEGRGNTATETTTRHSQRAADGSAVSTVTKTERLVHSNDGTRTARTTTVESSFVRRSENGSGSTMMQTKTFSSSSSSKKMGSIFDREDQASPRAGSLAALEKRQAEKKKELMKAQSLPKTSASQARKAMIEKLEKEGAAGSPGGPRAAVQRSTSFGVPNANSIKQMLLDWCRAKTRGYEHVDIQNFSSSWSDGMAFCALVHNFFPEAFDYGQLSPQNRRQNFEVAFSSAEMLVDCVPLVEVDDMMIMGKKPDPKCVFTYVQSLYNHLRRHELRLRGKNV
Sequence of UniProt O15198 (O15198 whole entry, looked up): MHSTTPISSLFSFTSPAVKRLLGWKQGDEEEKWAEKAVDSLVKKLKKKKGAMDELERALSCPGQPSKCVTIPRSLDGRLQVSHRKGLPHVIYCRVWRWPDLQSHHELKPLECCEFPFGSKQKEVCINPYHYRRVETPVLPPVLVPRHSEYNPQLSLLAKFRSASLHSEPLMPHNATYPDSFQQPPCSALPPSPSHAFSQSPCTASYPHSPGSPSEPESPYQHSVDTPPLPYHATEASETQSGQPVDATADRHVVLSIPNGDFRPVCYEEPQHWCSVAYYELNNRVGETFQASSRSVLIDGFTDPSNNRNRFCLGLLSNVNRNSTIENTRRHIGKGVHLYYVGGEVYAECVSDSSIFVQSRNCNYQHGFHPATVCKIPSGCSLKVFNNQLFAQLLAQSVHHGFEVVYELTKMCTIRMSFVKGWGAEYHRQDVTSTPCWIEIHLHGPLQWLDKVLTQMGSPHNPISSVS
Sequence of UniProt Q9NRP7 (Q9NRP7 whole entry, looked up): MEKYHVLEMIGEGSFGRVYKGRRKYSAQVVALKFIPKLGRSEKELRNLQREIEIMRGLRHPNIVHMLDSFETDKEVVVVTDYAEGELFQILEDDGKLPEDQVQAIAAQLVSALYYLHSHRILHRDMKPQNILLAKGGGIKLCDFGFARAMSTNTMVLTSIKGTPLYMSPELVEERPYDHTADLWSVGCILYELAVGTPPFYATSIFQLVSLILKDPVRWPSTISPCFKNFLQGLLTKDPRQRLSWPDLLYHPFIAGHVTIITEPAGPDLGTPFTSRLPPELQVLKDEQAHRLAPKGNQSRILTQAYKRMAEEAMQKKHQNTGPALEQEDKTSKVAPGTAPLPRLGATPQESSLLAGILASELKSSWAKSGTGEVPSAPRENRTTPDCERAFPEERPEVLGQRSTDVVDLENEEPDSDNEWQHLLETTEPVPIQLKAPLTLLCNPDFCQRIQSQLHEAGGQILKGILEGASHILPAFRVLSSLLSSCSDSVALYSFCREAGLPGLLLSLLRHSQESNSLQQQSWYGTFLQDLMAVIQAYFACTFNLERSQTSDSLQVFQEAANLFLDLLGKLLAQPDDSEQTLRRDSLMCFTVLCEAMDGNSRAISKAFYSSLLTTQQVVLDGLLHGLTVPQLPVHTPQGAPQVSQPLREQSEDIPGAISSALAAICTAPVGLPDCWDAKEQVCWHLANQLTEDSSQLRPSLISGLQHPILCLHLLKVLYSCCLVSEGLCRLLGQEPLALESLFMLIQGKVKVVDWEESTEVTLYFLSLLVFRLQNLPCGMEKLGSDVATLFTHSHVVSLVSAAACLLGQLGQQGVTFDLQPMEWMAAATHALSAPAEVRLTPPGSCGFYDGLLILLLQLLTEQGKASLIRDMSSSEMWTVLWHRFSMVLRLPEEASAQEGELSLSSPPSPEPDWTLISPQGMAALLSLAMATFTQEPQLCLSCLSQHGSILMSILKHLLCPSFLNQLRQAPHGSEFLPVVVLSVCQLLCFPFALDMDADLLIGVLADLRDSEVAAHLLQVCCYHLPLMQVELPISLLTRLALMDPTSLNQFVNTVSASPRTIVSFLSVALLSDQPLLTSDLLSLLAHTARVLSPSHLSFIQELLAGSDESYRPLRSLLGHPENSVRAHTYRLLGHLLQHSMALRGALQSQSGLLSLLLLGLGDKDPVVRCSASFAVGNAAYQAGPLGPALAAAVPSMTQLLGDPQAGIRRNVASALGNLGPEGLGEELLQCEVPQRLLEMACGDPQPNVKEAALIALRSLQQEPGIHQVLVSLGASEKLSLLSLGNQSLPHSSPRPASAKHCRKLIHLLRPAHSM
Sequence of UniProt Q96KF7 (Q96KF7 whole entry, looked up): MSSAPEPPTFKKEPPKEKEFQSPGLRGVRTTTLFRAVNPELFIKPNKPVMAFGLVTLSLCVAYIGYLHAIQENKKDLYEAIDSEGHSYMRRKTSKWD
Sequence of UniProt Q9Y3B4 (Q9Y3B4 whole entry, looked up): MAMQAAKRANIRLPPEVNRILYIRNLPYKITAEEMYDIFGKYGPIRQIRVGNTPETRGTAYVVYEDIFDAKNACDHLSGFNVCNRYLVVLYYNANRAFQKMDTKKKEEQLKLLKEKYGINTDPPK

Target	log2 fold change (lapatinib)	log2 fold change (pictilisib)	log2 fold change (crizotinib)	log2 fold change [1]	log2 fold change (duvelisib)	log2 fold change (gandotinib)	log2 fold change (tozasertib)	log2 fold change (doramapimod)	log2 fold change (bafetinib)	log2 fold change [2]
SMTN isoform 6 (UniProt P53814)	0.103	-0.042	-0.012	-0.06	0.033	0.032	0.019	0.006	0.059	0.028
SNRPF (UniProt P62306)	0.021	-0.029	-0.077	-0.237	0.076	0.21	-0.016	0.026	0.05	0.218
SMAD9 (UniProt O15198)	-0.056	-0.036	-0.027	-0.047	0.091	0.077	0.091	0.024	0.014	-0.019
SORBS3 (UniProt O60504)	0.072	0.007	-0.002	0.006	-0.127	0.024	-0.012	-0.019	-0.032	0.025
SLC30A9 (UniProt Q6PML9)	-0.007	-0.054	-0.043	-0.423	0.048	0.008	-0.003	0.036	-0.161	0.312 (active)
STARD3 isoform 3 (UniProt Q14849)	-0.094	-0.087	-0.024	-0.072	-0.005	0.027	-0.075	0.021	-0.209	0.084
SRP54 (UniProt P61011)	0.021	-0.021	0.019	-0.035	-0.024	0.039	-0.004	0.041	-0.029	0.04
SRSF2 (UniProt Q01130)	0.015	-0.005	0.006	-0.299 (active)	0.061	0.079	0.026	0.05	-0.016	0.109
SPATA5L1 (UniProt Q9BVQ7)	-0.017	0.011	-0.107	0.016	0.001	-0.076	0.013	-0.035	-0.001	0.049
STK36 (UniProt Q9NRP7)	-0.213	-0.007	-0.833	-0.551	0.191	0.284	0	0.202	-0.322	0.398
SH3GL3 isoform 3 (UniProt Q99963)	-0.07	-0.087	-0.04	-0.548 (active)	-0.005	0.326	0.028	0.016	-0.147	0.446 (active)
SLC29A2 (UniProt Q14542)	-0.006	0.04	-0.068	-0.558 (active)	0.083	0.159	0.035	-0.023	0.045	0.146
SF3B6 (UniProt Q9Y3B4)	-0.01	-0.083	-0.008	0.009	0.059	-0.069	-0.188	0.047	-0.009	-0.058
SYNE2 isoform 2 (UniProt Q8WXH0)	-0.082	-0.103	0.058	-0.93 (active)	0.073	0.296	-0.003	0.183	-0.194	0.397
SMC4 (UniProt Q9NTJ3)	-0.028	-0.002	-0.007	0.068	0.009	-0.154	-0.012	-0.026	-0.021	-0.051
SMG5 (UniProt Q9UPR3)	-0.038	0.057	-0.007	0.01	-0.006	-0.003	0.019	-0.131	-0.035	-0.007
SQLE (UniProt Q14534)	-0.056	-0.04	-0.057	-0.025	-0.057	-0.028	0.068	-0.035	-0.047	0.031
SPATA5 (UniProt Q8NB90)	-0.017	-0.009	-0.046	-0.027	-0.015	-0.13	0.02	-0.017	-0.05	0.034
SMIM8 (UniProt Q96KF7)	-0.053	-0.079	-0.041	-0.146	0.019	0.128	-0.038	-0.059	-0.035	0.018
STK39 (UniProt Q9UEW8)	0.011	-0.038	-0.063	-0.012	0.087	-0.044	0.021	0.032	-0.03	0.057
SPATS2 (UniProt Q86XZ4)	0.027	-0.119	0.09	-0.016	0.048	0.145	-0.062	-0.126	-0.206	-0.164
SNAP23 (UniProt O00161)	0.005	-0.035	0.067	0.034	-0.004	0.007	0.005	0.002	0.059	-0.05
SPIRE1 (UniProt Q08AE8)	-0.019	0.012	-0.072	-0.281 (active)	-0.021	0.128	-0.023	0.151	-0.031	0.134
SPAG5 (UniProt Q96R06)	0.013	-0.004	-0.056	-0.016	0.038	-0.11	0.029	0.036	-0.044	0.058
SLC16A1 (UniProt P53985)	-0.009	0.019	0.006	-0.341 (active)	-0.011	0.22	-0.008	-0.017	-0.041	0.246 (active)
SSB (UniProt P05455)	-0.024	0.015	0.046	0.05	-0.01	-0.03	0.009	-0.032	0.017	-0.036
SULT1A1 (UniProt P50225)	0.023	-0.052	-0.074	-0.014	-0.009	-0.023	-0.002	-0.037	-0.025	0.046
